# In publication PMC7862700, “An all-to-all approach to the identification of sequence-specific readers for epigenetic DNA modifications on cytosine”:
# Experiments:
# Assay in all cases: DAPPL (digital affinity profiling via proximity ligation, sequencing); 10 mM Tris-HCl pH 7.5, 50 mM NaCl, 1 mM DTT, 4% glycerol, room temperature, 30 min; GST-TFs on glutathione beads, 16-mer random dsDNA library, 0.1% formaldehyde crosslink after washing; high values mean tight binding
# Conditions in all cases: protein: recombinant; tags: N-terminal GST; dsDNA, one strand shown
# FLI1 = target: T1, FLI1 (Homo sapiens, UniProt Q01543 1-452)
# T1 sequence: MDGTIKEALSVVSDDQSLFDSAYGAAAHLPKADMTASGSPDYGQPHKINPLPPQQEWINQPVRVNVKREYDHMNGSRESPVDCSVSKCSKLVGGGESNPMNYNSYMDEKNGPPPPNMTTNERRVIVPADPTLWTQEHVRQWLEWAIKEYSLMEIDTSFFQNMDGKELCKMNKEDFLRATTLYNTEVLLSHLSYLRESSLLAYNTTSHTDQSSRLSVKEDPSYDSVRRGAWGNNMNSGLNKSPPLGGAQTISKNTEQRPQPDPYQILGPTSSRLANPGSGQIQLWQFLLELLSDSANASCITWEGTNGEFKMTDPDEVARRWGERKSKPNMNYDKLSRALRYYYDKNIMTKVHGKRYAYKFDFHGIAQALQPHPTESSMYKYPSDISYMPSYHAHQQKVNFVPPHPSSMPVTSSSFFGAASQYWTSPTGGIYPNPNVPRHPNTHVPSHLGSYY
# Outline: (§1)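 Each value of binding signal is a hexamer's read frequency for a factor divided by the same hexamer's frequency in the tag-only sample. Barcoded, bead-captured GST fusions of human transcription factors made in yeast were pooled with that sample and incubated with 200 nmole of a random double-stranded 16-mer DNA library in Tris/NaCl/DTT/glycerol buffer at room temperature for 30 min. Washing, 0.1% formaldehyde crosslinking, proximity ligation, PCR and Illumina NextSeq500 sequencing followed.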
# ELK1 = target: T2, ELK1 (Homo sapiens, UniProt P19419 1-428)
# T2 sequence: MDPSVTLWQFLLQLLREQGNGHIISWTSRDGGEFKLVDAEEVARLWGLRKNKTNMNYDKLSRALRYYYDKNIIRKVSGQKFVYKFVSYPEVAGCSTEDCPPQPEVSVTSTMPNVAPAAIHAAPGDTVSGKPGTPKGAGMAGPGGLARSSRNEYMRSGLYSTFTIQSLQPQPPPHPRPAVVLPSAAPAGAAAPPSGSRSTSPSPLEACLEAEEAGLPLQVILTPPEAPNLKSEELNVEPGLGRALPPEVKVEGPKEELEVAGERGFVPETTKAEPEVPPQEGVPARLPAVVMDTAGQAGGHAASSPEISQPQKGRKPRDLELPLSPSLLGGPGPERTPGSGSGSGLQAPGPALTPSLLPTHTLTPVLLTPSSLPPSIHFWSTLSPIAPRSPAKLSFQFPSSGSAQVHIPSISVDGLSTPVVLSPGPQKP
# Outline: as §1
# GABPA = target: T3, GABPA (Homo sapiens, UniProt Q06546 1-454)
# T3 sequence: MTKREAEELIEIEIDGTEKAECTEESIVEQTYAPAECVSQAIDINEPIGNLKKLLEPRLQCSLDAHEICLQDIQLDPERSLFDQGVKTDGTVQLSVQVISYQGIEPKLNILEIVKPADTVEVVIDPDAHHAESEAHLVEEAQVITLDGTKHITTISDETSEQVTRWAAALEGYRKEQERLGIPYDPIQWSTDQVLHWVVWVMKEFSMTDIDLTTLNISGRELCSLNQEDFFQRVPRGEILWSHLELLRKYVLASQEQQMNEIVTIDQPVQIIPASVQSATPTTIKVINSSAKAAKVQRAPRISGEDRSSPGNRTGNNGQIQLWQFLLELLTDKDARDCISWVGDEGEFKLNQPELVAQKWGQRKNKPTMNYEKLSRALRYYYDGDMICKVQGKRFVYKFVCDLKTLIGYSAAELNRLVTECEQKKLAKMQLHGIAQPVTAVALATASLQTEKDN
# Outline: as §1
# ERG = target: T4, ERG (Homo sapiens, UniProt P11308 1-479)
# T4 sequence: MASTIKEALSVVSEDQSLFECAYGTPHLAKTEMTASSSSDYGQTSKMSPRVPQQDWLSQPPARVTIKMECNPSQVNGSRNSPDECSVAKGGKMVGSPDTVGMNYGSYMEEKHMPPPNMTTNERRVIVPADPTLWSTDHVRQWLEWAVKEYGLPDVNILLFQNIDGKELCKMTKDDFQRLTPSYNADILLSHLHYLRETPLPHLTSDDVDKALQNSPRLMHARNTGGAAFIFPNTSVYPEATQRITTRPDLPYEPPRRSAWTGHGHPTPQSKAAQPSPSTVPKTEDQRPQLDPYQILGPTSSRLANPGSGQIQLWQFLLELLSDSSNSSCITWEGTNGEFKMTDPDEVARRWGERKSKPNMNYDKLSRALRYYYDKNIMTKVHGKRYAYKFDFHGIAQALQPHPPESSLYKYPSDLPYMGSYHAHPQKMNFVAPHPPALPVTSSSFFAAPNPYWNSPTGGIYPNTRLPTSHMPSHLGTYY
# Outline: as §1
# ELF1 = ELF1 (Homo sapiens, UniProt P32519 1-619)
# Sequence of ELF1 (P32519 whole entry): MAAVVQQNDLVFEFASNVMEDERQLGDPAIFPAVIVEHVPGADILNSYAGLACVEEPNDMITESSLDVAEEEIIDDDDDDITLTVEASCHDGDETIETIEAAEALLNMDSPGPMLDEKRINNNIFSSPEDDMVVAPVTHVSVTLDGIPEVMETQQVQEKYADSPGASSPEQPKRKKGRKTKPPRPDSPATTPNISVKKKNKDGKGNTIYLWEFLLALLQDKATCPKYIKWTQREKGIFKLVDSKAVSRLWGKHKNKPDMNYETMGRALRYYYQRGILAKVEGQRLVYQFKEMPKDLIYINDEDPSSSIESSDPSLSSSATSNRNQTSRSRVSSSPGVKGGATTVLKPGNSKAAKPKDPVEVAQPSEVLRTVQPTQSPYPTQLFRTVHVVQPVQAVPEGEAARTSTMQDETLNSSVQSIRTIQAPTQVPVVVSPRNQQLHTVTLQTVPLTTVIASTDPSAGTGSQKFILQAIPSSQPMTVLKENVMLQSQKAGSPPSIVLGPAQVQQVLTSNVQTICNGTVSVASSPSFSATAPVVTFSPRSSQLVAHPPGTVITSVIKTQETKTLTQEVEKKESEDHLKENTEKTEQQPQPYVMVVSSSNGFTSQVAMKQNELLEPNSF
# Outline: as §1
# EHF = target: T5, EHF (Homo sapiens, UniProt Q9NZC4 1-300)
# T5 sequence: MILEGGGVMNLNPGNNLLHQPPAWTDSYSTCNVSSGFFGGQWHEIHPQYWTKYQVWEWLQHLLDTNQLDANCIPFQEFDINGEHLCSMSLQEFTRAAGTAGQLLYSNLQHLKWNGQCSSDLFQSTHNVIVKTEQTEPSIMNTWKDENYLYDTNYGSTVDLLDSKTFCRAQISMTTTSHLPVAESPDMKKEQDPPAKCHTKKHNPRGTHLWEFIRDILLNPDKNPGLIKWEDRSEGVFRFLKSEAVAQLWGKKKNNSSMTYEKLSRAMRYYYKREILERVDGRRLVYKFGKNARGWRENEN
# Outline: as §1
# SPI1 = SPI1 (Homo sapiens, UniProt P17947 1-270)
# Outline: as §1
# SPIB = SPIB (Homo sapiens, UniProt Q01892 1-262)
# Sequence of SPIB (Q01892 whole entry): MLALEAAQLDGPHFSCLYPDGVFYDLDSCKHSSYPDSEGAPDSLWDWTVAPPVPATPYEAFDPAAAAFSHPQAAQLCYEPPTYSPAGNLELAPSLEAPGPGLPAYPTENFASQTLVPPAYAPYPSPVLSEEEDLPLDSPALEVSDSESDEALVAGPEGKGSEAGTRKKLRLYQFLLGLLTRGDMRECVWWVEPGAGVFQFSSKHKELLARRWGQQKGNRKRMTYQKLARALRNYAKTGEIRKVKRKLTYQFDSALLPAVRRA
# Outline: as §1
# ELK3 = target: T6, ELK3 (Homo sapiens, UniProt P41970 1-407)
# T6 sequence: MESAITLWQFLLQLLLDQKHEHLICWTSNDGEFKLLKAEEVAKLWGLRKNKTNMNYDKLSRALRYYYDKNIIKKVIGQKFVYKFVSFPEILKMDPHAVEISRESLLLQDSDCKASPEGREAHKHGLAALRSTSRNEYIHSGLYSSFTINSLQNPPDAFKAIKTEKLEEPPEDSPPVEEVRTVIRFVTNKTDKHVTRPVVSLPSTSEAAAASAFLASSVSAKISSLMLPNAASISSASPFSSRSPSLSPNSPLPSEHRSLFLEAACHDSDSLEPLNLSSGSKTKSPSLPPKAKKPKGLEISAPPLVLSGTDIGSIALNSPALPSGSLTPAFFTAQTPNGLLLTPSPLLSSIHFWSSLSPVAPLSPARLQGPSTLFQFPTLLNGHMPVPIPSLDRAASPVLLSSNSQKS
# Outline: as §1
# FEV = target: T7, FEV (Homo sapiens, UniProt Q99581 1-238)
# T7 sequence: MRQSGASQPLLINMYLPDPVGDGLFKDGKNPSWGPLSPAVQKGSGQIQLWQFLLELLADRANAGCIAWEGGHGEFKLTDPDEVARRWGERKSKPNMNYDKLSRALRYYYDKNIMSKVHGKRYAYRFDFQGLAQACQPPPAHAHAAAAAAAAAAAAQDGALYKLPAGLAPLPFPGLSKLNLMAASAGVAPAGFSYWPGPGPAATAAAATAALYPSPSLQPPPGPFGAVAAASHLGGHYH
# Outline: as §1
# ETV5 = ETV5 (Homo sapiens, UniProt P41161 1-510)
# Sequence of ETV5 (P41161 whole entry): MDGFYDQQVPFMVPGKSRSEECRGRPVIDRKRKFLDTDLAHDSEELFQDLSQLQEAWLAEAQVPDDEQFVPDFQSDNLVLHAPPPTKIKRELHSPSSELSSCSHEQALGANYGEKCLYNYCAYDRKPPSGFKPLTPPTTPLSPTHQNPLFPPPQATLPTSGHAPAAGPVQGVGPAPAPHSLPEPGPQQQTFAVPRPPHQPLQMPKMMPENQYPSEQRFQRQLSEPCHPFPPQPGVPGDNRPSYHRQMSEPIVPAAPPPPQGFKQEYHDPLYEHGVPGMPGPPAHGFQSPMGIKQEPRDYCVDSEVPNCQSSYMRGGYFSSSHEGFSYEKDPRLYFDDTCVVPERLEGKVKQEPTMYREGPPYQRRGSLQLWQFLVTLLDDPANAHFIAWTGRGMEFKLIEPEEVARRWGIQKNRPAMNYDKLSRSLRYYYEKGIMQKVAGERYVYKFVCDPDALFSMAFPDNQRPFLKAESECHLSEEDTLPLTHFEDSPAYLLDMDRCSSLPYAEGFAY
# Outline: as §1
# SPIC = target: T8, SPIC (Homo sapiens, UniProt Q8N5J4 1-248)
# T8 sequence: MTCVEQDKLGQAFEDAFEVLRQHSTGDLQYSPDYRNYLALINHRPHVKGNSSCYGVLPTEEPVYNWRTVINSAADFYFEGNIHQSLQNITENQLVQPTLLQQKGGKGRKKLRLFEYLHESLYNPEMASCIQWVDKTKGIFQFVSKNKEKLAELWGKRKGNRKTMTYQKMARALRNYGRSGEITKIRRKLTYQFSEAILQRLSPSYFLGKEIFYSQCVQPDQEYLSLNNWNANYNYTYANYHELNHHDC
# Outline: as §1
# ELF4 = ELF4 (Homo sapiens, UniProt Q99607 1-663)
# Sequence of ELF4 (Q99607 whole entry): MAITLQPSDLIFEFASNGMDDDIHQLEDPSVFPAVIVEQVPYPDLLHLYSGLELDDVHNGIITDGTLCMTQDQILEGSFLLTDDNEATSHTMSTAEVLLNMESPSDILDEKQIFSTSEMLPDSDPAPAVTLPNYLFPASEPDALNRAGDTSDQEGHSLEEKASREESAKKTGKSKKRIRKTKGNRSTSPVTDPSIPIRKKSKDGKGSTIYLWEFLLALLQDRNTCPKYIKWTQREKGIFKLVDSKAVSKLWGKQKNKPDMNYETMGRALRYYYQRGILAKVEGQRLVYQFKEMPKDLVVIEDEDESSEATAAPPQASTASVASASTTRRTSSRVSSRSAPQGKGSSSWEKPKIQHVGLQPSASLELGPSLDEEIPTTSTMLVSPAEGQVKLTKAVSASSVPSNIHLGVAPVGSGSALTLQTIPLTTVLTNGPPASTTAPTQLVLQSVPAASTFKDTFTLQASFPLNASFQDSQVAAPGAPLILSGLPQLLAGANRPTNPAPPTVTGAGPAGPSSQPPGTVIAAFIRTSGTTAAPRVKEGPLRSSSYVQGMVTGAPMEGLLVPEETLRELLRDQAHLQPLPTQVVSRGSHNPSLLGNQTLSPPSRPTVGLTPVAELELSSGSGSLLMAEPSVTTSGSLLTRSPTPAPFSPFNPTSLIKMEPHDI
# Outline: as §1
# ELK4 = target: T9, ELK4 (Homo sapiens, UniProt P28324-2 1-405)
# T9 sequence: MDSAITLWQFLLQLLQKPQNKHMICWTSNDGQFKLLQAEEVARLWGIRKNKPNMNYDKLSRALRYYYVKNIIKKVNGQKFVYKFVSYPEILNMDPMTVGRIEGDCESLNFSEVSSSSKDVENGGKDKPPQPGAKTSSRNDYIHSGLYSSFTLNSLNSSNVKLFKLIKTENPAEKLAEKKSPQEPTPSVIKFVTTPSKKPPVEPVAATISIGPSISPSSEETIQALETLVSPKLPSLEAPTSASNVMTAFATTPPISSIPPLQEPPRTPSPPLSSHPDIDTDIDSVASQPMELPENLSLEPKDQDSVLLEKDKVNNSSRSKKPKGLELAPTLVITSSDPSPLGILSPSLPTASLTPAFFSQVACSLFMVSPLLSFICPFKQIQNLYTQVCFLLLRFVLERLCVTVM
# Outline: as §1
# ETV2 = target: T10, ETV2 (Homo sapiens, UniProt O00321 1-342)
# T10 sequence: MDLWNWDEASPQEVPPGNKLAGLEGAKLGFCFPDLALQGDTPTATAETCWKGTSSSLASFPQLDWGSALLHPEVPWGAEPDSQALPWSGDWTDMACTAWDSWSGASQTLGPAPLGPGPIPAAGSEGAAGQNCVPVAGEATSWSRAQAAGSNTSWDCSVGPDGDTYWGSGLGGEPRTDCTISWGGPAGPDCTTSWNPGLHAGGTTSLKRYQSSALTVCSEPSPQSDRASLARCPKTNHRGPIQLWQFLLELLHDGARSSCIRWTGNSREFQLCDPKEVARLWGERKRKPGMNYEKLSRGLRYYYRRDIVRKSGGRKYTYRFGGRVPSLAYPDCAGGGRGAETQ
# Outline: as §1
# ELF3 = target: T11, ELF3 (Homo sapiens, UniProt P78545 1-371)
# T11 sequence: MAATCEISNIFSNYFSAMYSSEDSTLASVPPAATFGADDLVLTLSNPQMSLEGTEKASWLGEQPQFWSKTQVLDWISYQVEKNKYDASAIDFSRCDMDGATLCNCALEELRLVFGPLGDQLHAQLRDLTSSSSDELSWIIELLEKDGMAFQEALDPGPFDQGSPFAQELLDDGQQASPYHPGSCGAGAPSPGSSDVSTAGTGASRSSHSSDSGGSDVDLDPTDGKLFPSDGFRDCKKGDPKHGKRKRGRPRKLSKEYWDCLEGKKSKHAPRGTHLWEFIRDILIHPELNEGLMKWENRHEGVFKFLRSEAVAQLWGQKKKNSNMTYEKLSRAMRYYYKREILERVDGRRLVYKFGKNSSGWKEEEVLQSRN
# Outline: as §1
# ETV1 = ETV1 (Homo sapiens, UniProt P50549 1-477)
# Sequence of ETV1 (P50549 whole entry): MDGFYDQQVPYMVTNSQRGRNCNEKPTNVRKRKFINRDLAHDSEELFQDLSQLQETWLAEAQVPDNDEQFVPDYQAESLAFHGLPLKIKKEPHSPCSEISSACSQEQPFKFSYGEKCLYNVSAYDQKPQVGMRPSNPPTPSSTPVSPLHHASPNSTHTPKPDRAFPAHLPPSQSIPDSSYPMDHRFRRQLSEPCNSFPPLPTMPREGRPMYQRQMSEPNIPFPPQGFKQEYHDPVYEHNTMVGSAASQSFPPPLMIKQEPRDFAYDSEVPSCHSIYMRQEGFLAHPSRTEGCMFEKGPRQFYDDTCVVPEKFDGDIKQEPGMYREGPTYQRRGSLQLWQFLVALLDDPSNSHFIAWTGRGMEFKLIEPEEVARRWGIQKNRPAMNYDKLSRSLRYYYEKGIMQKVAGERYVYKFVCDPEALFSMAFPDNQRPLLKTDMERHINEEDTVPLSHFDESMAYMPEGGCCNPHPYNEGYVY
# Outline: as §1
Sequence,binding signal (FLI1),binding signal (ELK1),binding signal (GABPA),binding signal (ERG),binding signal (ELF1),binding signal (EHF),binding signal (SPI1),binding signal (SPIB),binding signal (ELK3),binding signal (FEV),binding signal (ETV5),binding signal (SPIC),binding signal (ELF4),binding signal (ELK4),binding signal (ETV2),binding signal (ELF3),binding signal (ETV1)
CGCCGC,"1.35 fold enrichment (6-mer frequency, TF over GST control)","1.1 fold enrichment (6-mer frequency, TF over GST control)","1.19 fold enrichment (6-mer frequency, TF over GST control)","1.06 fold enrichment (6-mer frequency, TF over GST control)","1.14 fold enrichment (6-mer frequency, TF over GST control)","1.27 fold enrichment (6-mer frequency, TF over GST control)","1.11 fold enrichment (6-mer frequency, TF over GST control)","1.11 fold enrichment (6-mer frequency, TF over GST control)","1.32 fold enrichment (6-mer frequency, TF over GST control)","1.24 fold enrichment (6-mer frequency, TF over GST control)","1.13 fold enrichment (6-mer frequency, TF over GST control)","1.22 fold enrichment (6-mer frequency, TF over GST control)","1.26 fold enrichment (6-mer frequency, TF over GST control)","1.05 fold enrichment (6-mer frequency, TF over GST control)","1.03 fold enrichment (6-mer frequency, TF over GST control)","1.26 fold enrichment (6-mer frequency, TF over GST control)","1.29 fold enrichment (6-mer frequency, TF over GST control)"
CCAAAC,"1.02 fold enrichment (6-mer frequency, TF over GST control)","1.13 fold enrichment (6-mer frequency, TF over GST control)","1.15 fold enrichment (6-mer frequency, TF over GST control)","1.11 fold enrichment (6-mer frequency, TF over GST control)","1.16 fold enrichment (6-mer frequency, TF over GST control)","1.07 fold enrichment (6-mer frequency, TF over GST control)","1.06 fold enrichment (6-mer frequency, TF over GST control)","1.06 fold enrichment (6-mer frequency, TF over GST control)","1.15 fold enrichment (6-mer frequency, TF over GST control)","1.08 fold enrichment (6-mer frequency, TF over GST control)","1.07 fold enrichment (6-mer frequency, TF over GST control)","1.16 fold enrichment (6-mer frequency, TF over GST control)","1.14 fold enrichment (6-mer frequency, TF over GST control)","1.15 fold enrichment (6-mer frequency, TF over GST control)","1.07 fold enrichment (6-mer frequency, TF over GST control)","1.11 fold enrichment (6-mer frequency, TF over GST control)","1.02 fold enrichment (6-mer frequency, TF over GST control)"
